Compound activity deposited in PubChem BioAssay by several laboratories.
HSP90 inh: HSP90 inhibitors, primary screen, cell lysate, luminescence; Heat shock protein HSP 90 (rabbit reticulocyte lysate; luciferase refolding); Rabbit reticulocyte lysate, luciferase refolding luminescence, 3 h; inhibition, % at 5.6 µM; actives 0.91% (n = 290,000);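 active = inhibition above the screen-wide mean plus 3 SD, computed separately per campaign, cut at about 16% in these data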;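 note: 0% = DMSO wells and 100% = 60 µM geldanamycin wells; inhibitors lower the luminescence because luciferase stays unfolded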
DAX1 inh: DAX1 (NR0B1) inhibitors, primary screen, cell-based, HEK293, Gal4-DAX1, luciferase luminescence. HEK293 Gal4-DAX1 luciferase reporter. actives 0.99% (n = 340,000). Nuclear receptor subfamily 0 group B member 1 (Homo sapiens), P51843. inhibition, % at 6.75 µM. AID 504766, 2011;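 active = inhibition above the mean over all tested compounds plus 3 SD, cut at about 4.2% in these data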;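 note: 0% = DAX1-transfected cells with DMSO and 100% = empty-vector control cells with DMSO; inhibition shows as a rise in luminescence from relieved DAX1 repression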
AHR act: AHR activators, primary screen, cell-based, luminescence, luciferase reporter, human | activation, % at 5 µM | Aryl hydrocarbon receptor (Homo sapiens), P35869 | AHR-responsive luciferase reporter cells | actives 2.5% (n = 320,000); in the data active = activation above about 47%;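 note: 0% = vehicle wells and 100% = reference agonist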
Target sequence (P35869 whole entry, looked up): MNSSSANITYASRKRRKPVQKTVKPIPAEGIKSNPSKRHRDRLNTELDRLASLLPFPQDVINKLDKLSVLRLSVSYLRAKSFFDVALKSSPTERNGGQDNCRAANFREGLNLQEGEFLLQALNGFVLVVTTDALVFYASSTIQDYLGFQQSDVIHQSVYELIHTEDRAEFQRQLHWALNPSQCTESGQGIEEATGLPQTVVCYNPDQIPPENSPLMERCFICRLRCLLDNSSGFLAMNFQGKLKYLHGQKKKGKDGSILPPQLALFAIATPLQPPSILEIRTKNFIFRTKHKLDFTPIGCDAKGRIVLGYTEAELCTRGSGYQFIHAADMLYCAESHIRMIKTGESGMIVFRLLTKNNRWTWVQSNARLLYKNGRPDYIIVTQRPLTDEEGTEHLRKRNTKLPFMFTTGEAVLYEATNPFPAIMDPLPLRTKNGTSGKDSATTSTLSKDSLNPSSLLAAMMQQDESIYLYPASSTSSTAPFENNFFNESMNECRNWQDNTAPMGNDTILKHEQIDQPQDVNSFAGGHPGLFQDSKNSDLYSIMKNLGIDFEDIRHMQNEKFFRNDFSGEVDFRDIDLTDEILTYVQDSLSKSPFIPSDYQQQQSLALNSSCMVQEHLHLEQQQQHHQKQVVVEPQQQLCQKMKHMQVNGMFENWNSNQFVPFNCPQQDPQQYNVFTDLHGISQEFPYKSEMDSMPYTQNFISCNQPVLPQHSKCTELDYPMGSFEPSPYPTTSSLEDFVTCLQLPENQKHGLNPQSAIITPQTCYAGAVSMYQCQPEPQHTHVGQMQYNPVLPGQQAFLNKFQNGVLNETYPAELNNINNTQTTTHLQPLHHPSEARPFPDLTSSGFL
GAA850 FXN act: FXN promoter activators, primary screen, cell-based, luciferase luminescence, HEK293 lucGAA850. HEK293 lucGAA850 FXN promoter luciferase reporter, 24 h; percent of 10 µM SAHA response. activation, % at 6 µM. actives 0.56% (n = 360,000);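 active = activation above the average of all compounds screened plus 3 SD, cutoff fixed separately per campaign, cut at about 7.5% in these data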;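 note: 0% = DMSO wells and 100% = 10 µM SAHA wells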
HSF-1 act: HSF-1 activators, primary screen, NIH3T3-HGL cells, MG132 stress, luminescence, single point. NIH3T3-HGL HSF-1 luciferase reporter, 8 h; 100% = twice DMSO control signal. activation, % at 9 µM. actives 1.7% (n = 300,000). AID 504408, 2011;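 active = mean replicate activation of at least 50% with a set share of replicates each reaching 50%; inconclusive = only one of those two conditions met; inactive = mean below 50% and too few replicates reaching it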;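 note: 0% = median of the neutral control wells and 100% = twice that signal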
HSF1 inh: HSF1 inhibitors in luciferase reporter cells, primary screen, cell-based, NIH3T3, luminescence; NIH3T3-HGL HSE-luciferase, MG132-induced, luminescence 8 h; hits give low values; activity change, negative = inhibition, % at 7.5 µM (by protocol); actives 0.77% (n = 300,000); AID 2098, 2009;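 active = more than half of replicate wells show activity change below -50%, luminescence cut by over half; inconclusive = some wells, but at most half, below -50%; inactive = no replicate well below -50%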;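 note: luciferase reports HSF-1 transcriptional activity via heat shock element; 0% = median of DMSO wells and -100% = zero luminescence signal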
HSP90 inh confirm: HSP90 inhibitors, confirmation, cell lysate, luminescence | inhibition, % at 5.9 µM | actives 64% (n = 2,300) | rabbit reticulocyte lysate, luciferase refolding luminescence, 3 h | shares compounds with HSP90 inh; in the data active = inhibition above about 18%;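 note: 0% = vehicle wells and 100% = reference inhibitor wells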
FLuc counter: firefly luciferase inhibitors, HSP90 counter-screen, confirmation, artefact control for HSP90 inhibitor project, biochemical, luminescence, triplicate | shares compounds with HSP90 inh | purified native firefly luciferase | inhibition, % at 5.9 µM | actives 48% (n = 2,300) | AID 1847, 2009;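 active = inhibition above the mean inhibition of all tested sample wells plus 3 SD, cut at about 10% in these data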;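 note: 0% = DMSO with luciferase and 100% = wells lacking luciferase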
The depositor's hits bear a star; ? = inconclusive; . = not tested or not shown. Compounds with a hit are over-represented: about 5.9% of the library has one in this group of screens.

SMILES	HSP90 inh	DAX1 inh	AHR act	GAA850 FXN act	HSF-1 act	HSF1 inh	HSP90 inh confirm	FLuc counter
Cc1ccccc1-c1ccc(=O)n(CC(=O)Nc2ccc(N3CCOCC3)cc2)n1	43.2*	-0.4	27.5	1.0	25.3	13.5	0.1	-5.1
Cc1cc(C(=O)COC(=O)c2ccc3c(c2)OCO3)c(C)n1CC1CCCO1 (stereo not given)	28.9*	1.1	-2.9	-3.4	-53.2	-45.8	48.9*	53.8*
CCOc1ccc(C(=O)Nc2nnc(SCC(=O)NCC3CCCO3)s2)cc1 (stereo not given)	36.3*	-2.6	0.5	-1.1	2.4	-12.9	61.2*	44.1*
COc1ccc(OC)c(/C=C/C(=O)c2ccc(Cl)cc2)c1	-1.9	-0.8	-1.8	2.9	18.9	19.3	.	.
CCN1CCN(C(=S)Nc2sc(C)c(-c3ccccc3)c2C(=O)OC)CC1	-0.7	2.1	9.3	-0.1	0.8	2.7	.	.
Cc1c(C(=O)NCC2CCCO2)oc2ccc(Br)cc12 (stereo not given)	.	1.9	13.7	5.3	23.7	21.4	.	.
Cc1ccc(S(=O)(=O)CCC(=O)c2ccc(F)cc2)cc1	-4.1	-0.3	1.9	1.1	-3.4	-5.1	.	.
COc1ccc(-n2c(C)cc(/C=N/Nc3nnc(C)n3N)c2C)cc1	74.5*	-1.7	22.6	0.7	36.9	16.9	-5.2	-6.7
CCOc1ccc(C(=O)Nc2ccc3c(c2)OCCO3)cc1	22.0*	-1.2	-3.4	1.0	118.3*	69.3	36.8*	16.2*
Cc1cc(C(=O)CSc2nc3ccccc3o2)c(C)n1CC1CCCO1 (stereo not given)	35.0*	1.8	10.9	-5.9	-51.0	-42.6	42.0*	46.1*
O=C(COc1ccccc1F)OCC(=O)c1ccc([N+](=O)[O-])cc1	.	-0.3	0.6	-0.2	.	.	.	.
O=C(Nc1ccccc1)c1cccc(C(=O)Nc2ccccc2)n1	-0.7	0.2	2.0	-2.2	-4.5	-2.8	.	.
O=C1CCCCC1Sc1nnc(-c2ccc3c(c2)OCO3)o1 (stereo not given)	75.0*	-6.9	4.5	-10.7	-41.4	-33.8	93.5*	78.7*
CC/C(Cc1ccccc1)=N\NC(=O)c1cc(C)oc1C	3.1	0.6	44.6	4.2	-4.5	7.6	.	.
Cc1ccc(C(=O)CCS(=O)(=O)c2ccc(F)cc2)cc1	37.8*	1.1	7.5	0.8	-1.0	-2.4	57.7*	79.4*
O=C1c2ccccc2C(=O)c2[nH]c(=O)[nH]c21	24.5*	-1.8	-8.5	-0.8	41.5	29.6	19.1*	-9.6
COc1ccc(/C=C\c2nc(=O)c3ccccc3o2)cc1	21.2*	-0.9	.	4.4	75.8*	23.8	30.6*	14.4*
O=C(O)c1cc(S(=O)(=O)N2CC=C(c3ccccc3)CC2)ccc1O	.	0.3	5.9	0.8	.	.	.	.
COCCNC(=O)C(=O)NCCN1CCNCC1	34.1*	0.1	-0.9	1.2	-8.2	2.3	-1.7	-7.7
O=C(CSc1ccc(-c2ccc(-n3cccn3)cc2)nn1)Nc1ccccc1F	.	1.6	6.1	2.1	8.3	0.2	.	.
COc1ccccc1CNC(=O)C1CCN(S(=O)(=O)c2cccc([N+](=O)[O-])c2)CC1	0.8	-1.4	-0.4	1.5	7.1	7.4	.	.
CC1C(=NO)C(C)C(c2ccccc2)NC1c1ccccc1 (stereo not given)	6.9	0.5	-0.9	-0.1	4.7	4.5	.	.
COc1ccc2c(=O)c(Oc3ccc(C(=O)O)cc3)c(C(F)(F)F)oc2c1	71.8*	-2.3	-4.9	2.4	-6.4	-9.0	7.4	-7.2
CN(C)C(=O)CCc1nc(-c2ccc(C(C)(C)C)cc2)no1	19.8*	-0.4	-0.1	0.6	27.7	5.3	27.0*	0.1
O=C(c1ccc(S(=O)(=O)Cc2cc(F)ccc2F)c([N+](=O)[O-])c1)N1CCOCC1	.	-1.0	.	-4.2	.	.	.	.
SMILES	HSP90 inh	DAX1 inh	AHR act	GAA850 FXN act	HSF-1 act	HSF1 inh	HSP90 inh confirm	FLuc counter
CC(=O)c1cc2c(cc1NC(=O)C1CC=CCC1C(=O)O)OCO2 (stereo not given)	10.0	0.1	2.9	1.3	12.0	0.6	.	.
CCCc1ccc(OCc2ccc(C(=O)N/N=C/c3cccnc3)o2)cc1	36.3*	-0.1	.	6.0	13.1	17.5	25.6*	-15.4
O=C(Nc1ccc2c(c1)OCO2)N1CCN(c2ccccc2)CC1	-0.3	0.1	12.5	-0.5	0.6	-5.5	.	.
Cc1n[nH]c(C)c1S(=O)(=O)N1CCN(S(=O)(=O)c2cccc(F)c2)CC1	.	-0.4	.	1.5	.	.	.	.
CN1Cc2sc(NC(=S)NC(=O)c3ccccc3)c(C#N)c2CC1(C)C	17.3*	.	-3.1	.	-80.5	-77.0*	31.1*	15.3*
CCOC(=O)c1cc(-c2ccccc2)sc1NC(=O)C(C)N1C(=O)NC(C)(c2ccc(Cl)cc2)C1=O (stereo not given)	18.0*	0.7	-1.6	-0.7	-16.4	-1.5	9.2	-6.4
CCCC(=O)N1CCC1(C)C(=O)NS(=O)(=O)c1cccc(F)c1 (stereo not given)	.	.	.	-1.4	.	.	.	.
Cc1ccc(-c2nc(CN3CCCC(C(=O)N4CCOCC4)C3)c(C)o2)cc1 (stereo not given)	-4.2	0.3	5.3	2.8	12.1	-3.4	.	.
O=C(N/N=C\c1ccc(-c2ccccc2[N+](=O)[O-])o1)C1COc2cc3ccccc3cc2O1 (stereo not given)	22.0*	-0.4	33.3	0.5	1.4	-4.7	15.5	-4.0
O=C(Nc1ccc2c(c1)OCCO2)Nc1ccc2c(c1)OCO2	19.3*	-0.5	41.0	0.2	26.6	14.6	41.2*	30.0*
O=C(N/N=C/c1c[nH]c2ccccc12)c1cc(-c2ccccc2)n[nH]1	-0.7	0.9	37.9	1.9	.	.	.	.
S=C(NCCc1ccccn1)NC1CCCCC1	22.9*	0.8	4.9	4.5	27.0	7.8	1.3	-10.6
CC(=O)c1ccc(OC2(C)CCN(CCOc3ccc(C)cc3)C2)cc1 (stereo not given)	.	.	.	-1.1	.	.	.	.
COc1ccccc1OCCOCCOc1ccc(C)cc1Br	-4.6	-0.2	15.2	-0.5	-4.1	2.8	.	.
COc1cccc(C(=O)NC(=O)Nc2cc(C)on2)c1	-1.3	3.0	-3.1	3.5	27.4	15.4	.	.
CC(=O)Oc1cccc2c1C(=O)C1CC=CC(OC(C)=O)C1C2=O (stereo not given)	.	3.0	.	5.5	.	.	.	.
